Screening results: PubChem, several laboratories
PLAP activator = activators of human placental alkaline phosphatase | purified PLAP enzyme, luminescent substrate read-out; stronger effect = higher value | activation fold at 20 µM | 96,000 compounds, 1.2% hits; in the data active means activation fold above about 2
sEH act = increases human soluble epoxide hydrolase activity; purified human sEH enzymatic activity, activator screen; P34913; activation, % at 2 µM; 91,000 compounds, 0.04% hits; in the data active means activation above about 37%
BAP1 inh = human BAP1 deubiquitinase inhibition | recombinant BAP1, Ub-AMC hydrolysis fluorescence kinetic; stronger effect = lower value | Q92560 | 72,000 compounds, 0.48% hits | AID 436 | calls only at 20 µM;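 active means activity remaining at or below 50% of control, provided the compound also passes the data quality filters; inactive means the rest, including low values that fail the filters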;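 further: 100% = DMSO wells rate and 0% = substrate alone blank rate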
Target sequence (Q92560 whole entry, looked up): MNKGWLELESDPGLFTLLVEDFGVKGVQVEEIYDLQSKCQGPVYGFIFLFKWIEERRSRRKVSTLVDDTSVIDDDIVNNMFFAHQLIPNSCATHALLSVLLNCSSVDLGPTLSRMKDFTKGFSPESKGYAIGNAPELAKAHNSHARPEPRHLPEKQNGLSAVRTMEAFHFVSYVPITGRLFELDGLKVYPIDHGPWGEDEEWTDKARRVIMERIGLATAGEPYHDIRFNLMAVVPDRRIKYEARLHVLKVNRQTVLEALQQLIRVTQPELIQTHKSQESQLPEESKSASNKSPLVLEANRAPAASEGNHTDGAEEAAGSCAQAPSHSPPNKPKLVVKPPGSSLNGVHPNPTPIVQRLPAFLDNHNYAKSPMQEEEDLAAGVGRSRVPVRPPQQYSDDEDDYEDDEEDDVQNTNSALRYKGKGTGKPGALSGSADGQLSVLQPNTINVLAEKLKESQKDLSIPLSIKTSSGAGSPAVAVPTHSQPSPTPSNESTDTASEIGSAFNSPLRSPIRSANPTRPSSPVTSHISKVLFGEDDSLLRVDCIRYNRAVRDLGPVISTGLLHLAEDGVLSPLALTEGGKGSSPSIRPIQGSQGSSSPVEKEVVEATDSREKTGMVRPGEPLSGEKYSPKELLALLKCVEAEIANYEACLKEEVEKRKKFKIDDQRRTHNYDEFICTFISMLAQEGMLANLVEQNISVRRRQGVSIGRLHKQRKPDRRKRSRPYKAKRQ
sEH inh = soluble epoxide hydrolase (human) inhibition; AID 707; 91,000 compounds, 0.34% hits; P34913; recombinant human sEH enzymatic activity assay; inhibition, % at 2 µM; in the data active means inhibition above about 80%
Numbers without * were called inactive; i = inactive; . = no result shown. Shown are actives, neighbours in structure and some others; about 1.5% of the full set was active somewhere.

SMILES | PLAP activator | sEH act | BAP1 inh | sEH inh
CCN1CCN(Cc2cccc(Oc3ccccc3)c2)CC1 | 2.2* | 17.6 | . | -16.5
CCc1nc(N2CCCCC2)c2oc3ccccc3c2n1 | 1.4 | -5.8 | i | 7.8
Cc1ccc(N/C(SCc2ccccc2C)=C(/C#N)C(=O)NCc2ccco2)cc1C | 1.1 | 31.8 | . | -28.1
CCNC(=S)NNC(=O)c1cc(-c2cccc(OCC)c2)nc2ccccc12 | 2.7* | 10.9 | . | -8.8
Cc1csc(NC(=O)c2nc(-c3ccccc3)n(-c3ccccc3)n2)n1 | 2.8* | . | i | .
Cc1cc(C)n2nc(C(=O)Nc3nccs3)nc2n1 | 1 | -8.0 | . | 9.8
Cc1c(C(=O)NCCC2=CCCCC2)oc2ccc(S(=O)(=O)N3CCOCC3)cc12 | 1.6 | . | . | .
c1csc(Cc2nn3c(-c4n[nH]c5c4CCC5)nnc3s2)c1 | 2.1* | 9.7 | . | -12.3
CCOCCCn1c(-c2ccc(Cl)cc2)n[nH]c1=S | 2.4* | -9.6 | . | 9.7
C/C(=N\Nc1nc2c(s1)CCCC2)c1ccccc1 | 2.3* | -8.3 | . | 10.7
COc1ccc2c(c1)c1ncn(CCc3ccccc3)c(=O)c1n2C | 1.5 | 16.9 | . | -17.6
N/C(=N\c1nc2c(c(=O)[nH]1)CCCC2)Nc1ccccc1Sc1ccccc1 | 2* | 4.8 | . | -5.8
CC(C)NC(=O)c1sc2nc3c(c(-c4cccs4)c2c1N)CN(C)CC3 | 2* | -3.9 | . | 2.3
COc1ccc(Cn2ccc(=O)c(Cc3c(Cl)cccc3Cl)c2C)cc1 | 1.1 | -74.7 | . | 75.4
COc1ccc(-c2[nH]ncc2-c2ccccc2)c(O)c1C | . | . | i | .
COc1ccc(OC)c(Nc2nc(-c3sc(NC(=O)C(C)(C)C)nc3C)cs2)c1 | 1.1 | -12.8 | . | 13.4
CCc1ccc(-c2nc3cc(NC(=O)c4cccc(I)c4)ccc3o2)cc1 | . | . | i | .
CCOC(=O)c1ccc(-n2c(=O)[nH]c3ccccc3c2=O)cc1 | 2* | 13.9 | i | -12.3
Cc1nnc2n1NC(c1ccc(Cl)cc1)C(C(=O)N(C)C1CCCCC1)S2 (stereo unspecified) | 2.2* | -10.0 | i | 9.7
CCOc1cc(C(=S)N2CCOCC2)ccc1OC(=O)c1ccc(Cl)cc1 | . | . | i | .
COc1ccc(OC)c(Nc2nc(-c3sc(C)nc3C)cs2)c1 | 2.1* | -1.9 | i | 2.1
Cc1ccc(Cl)cc1N1CCN(C(c2cccnc2)c2nnnn2C2CCCCC2)CC1 (stereo unspecified) | 1.6 | 11.4 | i | -10.0
COc1ccc(-c2nnc(SCC(=O)c3[nH]c(C)c(C(C)=O)c3C)o2)cc1 | 1.1 | -2.5 | i | 2.6
CCN(CC)S(=O)(=O)c1cccc(C(=O)NCCc2ccccc2)c1 | . | -81.2 | . | 81.3*
O=C(Nc1ccc2oc(-c3ccccc3Cl)nc2c1)c1ncn[nH]1 | 2* | 3.0 | i | -3.5
SMILES | PLAP activator | sEH act | BAP1 inh | sEH inh
Cc1[nH]c2ccc(-c3n[nH]c(=S)n3C)cc2c1C | 1.8 | -5.9 | i | 4.7
CCn1c(-c2ccc3[nH]c(C)c(C)c3c2)n[nH]c1=S | 2.1* | 2.6 | i | -3.9
COc1cccc(NC(=O)[C@@H]2CCCN2C(=O)C2CCN(S(=O)(=O)c3ccc(C)cc3)CC2)c1 | 2* | 2.1 | i | -4.9
CCCCNC1C(CC)C(CCC)C(C#N)(C#N)C1(C#N)C#N (stereo unspecified) | 1.7 | 44.5* | i | -48.4
O=C(Nc1ccccc1O)c1cccc(S(=O)(=O)N2CCCC2)c1 | . | . | i | .
COc1ccc(Br)cc1C(=O)Nc1cc2c(ccc3ccccc32)oc1=O | . | . | i | .
COc1ccc(-c2cc(-c3c(O)c(OC)c4occc4c3OC)[nH]n2)cc1 | 2.3* | 14.5 | . | -17.1
CCOC(=O)CSc1nc2sc(C(=O)O)c(C)c2c(=O)[nH]1 | 1.3 | . | i | .
CC(C)(C)NC(=O)Cn1c(-c2nonc2N)nc2ccccc21 | 1.1 | -5.4 | . | 5.8
Cc1ccccc1C(=O)N1CCN(c2ccc(NC(=O)CSc3ccc(Cl)cc3)cc2)CC1 | 1.3 | -84.9 | . | 85.8*
CCOC(=O)c1ccc(CSc2n[nH]c(C)n2)o1 | 2* | . | i | .
CC1=C(C(=O)OCCCBr)C(c2ccccc2)NC(=O)N1 (stereo unspecified) | . | . | i | .
O=P(Cc1nnco1)(c1ccccc1)c1ccccc1 | 2.1* | -4.0 | i | 5.2
COc1ccc(-c2nc3cc(C)ccc3o2)cc1N=Cc1cc(Br)cc(OC)c1O | . | . | i | .
Cc1ccc(-c2cc(-c3ccccc3[N+](=O)[O-])[nH]n2)c(O)c1 | 2* | -6.0 | . | 8.5
CCn1c(SCc2nc3sc(C(=O)O)c(C)c3c(=O)[nH]2)nc2ccccc21 | 2.3* | 6.5 | . | -4.9
Cc1cc(N2CCN(c3ccccc3)CC2)nc(-c2ccccc2O)n1 | 1.2 | 5.2 | . | -8.4
O=C(N[C@@H](Cc1ccccc1)C(=O)NC1CCCCCC1)c1ccco1 | 1.3 | -80.5 | . | 80.3*
